Our source for the binding signal values is publication PMC12136788.

Substitutions are numbered along the chain they refer to. Over roughly 5,800 sequences, “enrichment r” has its median near 0.68; the highest 2% begin near 11. The entries come from a sample that favours the highest values as a whole.

The labels stand for the following.
B1: ENSG00000124766:be:win_3501|3pUTR|ENSG00000124766|bound_else_gene|NA|bound_elsewhere_windowed (ssRNA)
RNA: GGGAGUUCUACAGUCCGACGAUCAACUUGUAAACCACAUCUUUUUUGCACUUUUUUUAUAAGCAAAAACGUGCCGUUUAAACCACUGGAUCUAUCUAAAUGCCGAUUUGAGUUCGCGACACUAUGUACUGCGUUUUUCAUUCUCAACAGAGGAUUGAGCAUCA
B2: chr10:60791946:60792061:+|CDS|ENSG00000170312|unk|FALSE|unique (ssRNA)
RNA: GGGAGUUCUACAGUCCGACGAUCGUCAGCUCGUUACUCAACUCCAGUUGACAUUUGGAGUAUAGGCACCAUAUUUGCUGAACUAGCAACUAAGAAACCACUUUUCCAUGGGGAUUCAGAAAUUGAUCAACUCUUCAGGAUUUUCAACAGAGGAUUGAGCAUCA
B3: chr19:13098382:13098626:+|3pUTR|ENSG00000008441|msi1|FALSE|unique (ssRNA)
RNA: GGGAGUUCUACAGUCCGACGAUCACGCAGUAUAUACGAGUAUCUCUAUAUAUAGUACUAAUGGAUUUGGUGUGCUUCCCCCUUAGCGUCCCCCUCCCUCUGCUCCUCCUCCUUCAGCCUGGUCUCCCCCUCUUCUCUGCCCUCCAACAGAGGAUUGAGCAUCA
B4: chr16:1487315:1487970:-|CDS|ENSG00000251692|control|control|control (ssRNA)
RNA: GGGAGUUCUACAGUCCGACGAUCGGGGGAGCUGGCGCAGCUCAAGGCCUGGGUGAGGAAGCUGCAGCGCCGAGGCCGGAAAGUAGACACGCGGCUGCGGGCCUUGGACCUCACCCUGGGCGAGAGGAGCCAGCAGCGGGCCCGCAACAGAGGAUUGAGCAUCA
B5: chr17:142788:147440:-|three_prime_utr|ENSG00000272636|control|control|control (ssRNA)
RNA: GGGAGUUCUACAGUCCGACGAUCGAGACCUCAGCACCUGCCCAGGGGAAGGGGACACGCCCAUCUGGGAGCAAAGACCCUUCUAGAGGCCAGCCCCGGCUGAGAGGACAGGAGUGUGGGGGCGCCUUGGCGGACAGUGGGAACCAACAGAGGAUUGAGCAUCA
B6: chr2:15946816:15946917:+|3pUTR|ENSG00000134323|unk|FALSE|unique (ssRNA)
RNA: GGGAGUUCUACAGUCCGACGAUCUAUAUGCCUUUUUCCUAGCCUGUUUCUUCCUGUUAAUGUAUUUGUUCAUGUUUGGUGCAUAGAACUGGGUAAAUGCAAAGUUCUGUGUUUAAUUUCUUCAAAAUGUAUAUAUUUAGUGCUCAACAGAGGAUUGAGCAUCA
B7: ENSG00000006432:stop:overlap|stop_codon|ENSG00000006432|stop_codon|NA|stop_codon (ssRNA)
RNA: GGGAGUUCUACAGUCCGACGAUCGAGCGGAACUGAACACACACAGGCCUGCCCCUUAUGAGAUCCAGCAGGAGUUCUGGUCUUAGCACGAAAAGGAUUGGGGCGGGCAAGGGGGACAGCCAGCGGAGAUGAGGGGAGCUGGCGCAACAGAGGAUUGAGCAUCA
B8: chr6:132743869:132744491:-|three_prime_utr|ENSG00000112303|control|control|control (ssRNA)
RNA: GGGAGUUCUACAGUCCGACGAUCAUGUGGGACCAGCAAUUCAGCAAUAACUUACCUGCUAAUAUUCAUAUUAUUAAUGAUCAUAGCUUUGCAAAAUAUUGUAAUGUUAUAGGGCGUCUCUUUAUCACUCAGCUUCUGCAUCAUCAACAGAGGAUUGAGCAUCA
B9: chr6:149410404:149410522:+|3pUTR|ENSG00000055208|unk|FALSE|bound_elsewhere (ssRNA)
RNA: GGGAGUUCUACAGUCCGACGAUCUUAUAUUUCUAUAUGUAUAGUGUAAUAGCCUUUUGUUAACUAAUUUUCUUUUUUCCUUUUAGUAAUUAAGCACGAUCAUGUCCCUUUUUAAGCCUUACCUGAGAGGAACAAUGCCUUAAACAACAGAGGAUUGAGCAUCA
B10: chr6:149410404:149410522:+|3pUTR|ENSG00000055208|unk|total|mutant (ssRNA)
RNA: B9 RNA with U41C, A42C, U49C, A50C, U83C, A84C
B11: chr3:112140897:112141281:-|three_prime_utr|ENSG00000172139|control|control|control (ssRNA)
RNA: GGGAGUUCUACAGUCCGACGAUCACUUUUUGCAAAAUUUCCUUGAUUUAAAAUAUUUGUUAUUUUAAAUAUACAAAACAUUUUAGAAAAUCUUAGAGUAAAUUUUAGUCUUAAAGCCAGAAAAUAAGUUUAUAGCCAUCUAGACAACAGAGGAUUGAGCAUCA
B12: chr10:52765379:52768136:-|three_prime_utr|ENSG00000165471|control|control|control (ssRNA)
RNA: GGGAGUUCUACAGUCCGACGAUCUUGUUCCUUUUGUGGGCAAUCACUAAAAAUGAUCACUAACAGCACCAACAAAGCAAUAAUAGUAGUAGUAGUAGUUAGCAGCAGCAGUAGUAGUCAUGCUAAUUAUAUAAUAUUUUUAAUCAACAGAGGAUUGAGCAUCA
B13: chr5:172042892:172042993:-|3pUTR|ENSG00000072786|msi1|FALSE|unique (ssRNA)
RNA: GGGAGUUCUACAGUCCGACGAUCGAUUCUCCCGCUUCAACCUUGAGUAGCUGGGACGACAGAUACAUGCUACUGCACCCAGCUAGGUUAAGGUUCUGUAUACUCUGUCUUUCUAAAGCAAUUCCCUGGAAAUUUUCUCAACAUCAACAGAGGAUUGAGCAUCA
B14: chr12:85264020:85264122:+|3pUTR|ENSG00000133640|unk|FALSE|unique (ssRNA)
RNA: GGGAGUUCUACAGUCCGACGAUCCAUAGUAUUUCAGUUACUUUCCACAGCUGUGUUGCUCAAUAAUAGCAUCCAGUGAACUUUAGUAUUUUUUUGUUUUUCCUGUAUUUUAUUAAAAUAUUUCAUCUAGAGAUAACUGAAGUGCAACAGAGGAUUGAGCAUCA
B15: chr1:32196422:32196614:+|3pUTR|ENSG00000084652|msi1|FALSE|unique (ssRNA)
RNA: GGGAGUUCUACAGUCCGACGAUCACAGUUGUUUCUGUGUCCUGUUCUACCCCCACUCCAGUACAUAACUACUAUGUACUGUGUAGAGCCAUUCUAUAUGCUGAAUGUUCUGCUGUUGCAAACUUGCCAGGGUAUUAGCCAGUGCAACAGAGGAUUGAGCAUCA
B16: chr17:67075675:67075776:-|3pUTR|ENSG00000198265|unk|FALSE|unique (ssRNA)
RNA: GGGAGUUCUACAGUCCGACGAUCAUUCCUUAUUUCCAUAGCCAGUCAAGGAUUCUAACGCUGCUUCCAUCUGAUACUCUUCUUAGAUUCUGCAUCAAAUGCUUAUUUUGACUUACAACAAGCUUACUCUUCCUCAGCAUUACACAACAGAGGAUUGAGCAUCA
B17: chr3:62294137:62294238:+|3pUTR|ENSG00000144724|msi1|FALSE|unique (ssRNA)
RNA: GGGAGUUCUACAGUCCGACGAUCUGAGACCCUUUAGUUAUUCUCCAUUAAUGCUUCUUAGUUUGUAAUACCAUACCUCACAGUAGGUAGAAGAAUGAAAACUUCUGCAGGUGUGUAAUUUUGAAACUAGUCCUCUAAAAAUUCCAACAGAGGAUUGAGCAUCA
B18: chr3:97755980:97756081:+|3pUTR|ENSG00000080224|unk|FALSE|unique (ssRNA)
RNA: GGGAGUUCUACAGUCCGACGAUCUAAUUAAAAAUCUCUUUCCUACCUUUAGUAAUUUGUAGGAUGAACUGUAUGCAUUUAGAUAGAAAUUGCUUUUGUUAAAUUUACAUUUAAACACAUCUUCAUUCACUUAGAGAAGCCAUACAACAGAGGAUUGAGCAUCA
B19: chr6:53267885:53267986:-|3pUTR|ENSG00000012660|msi1_unk|FALSE|overlapping (ssRNA)
RNA: GGGAGUUCUACAGUCCGACGAUCUUUAAUGUAAAUCUAAUAGUACUUGUAAUUUCUUUCUGCUUAGAAUCUAAAGAUGUGUUUAGAACCUCUUGUUUAAAAAUAAUAGACUGCUUAUCAUAAAAUCACAUCUCACACAUUUGACAACAGAGGAUUGAGCAUCA
B20: chr4:138171397:138171528:-|3pUTR|ENSG00000151012|msi1|FALSE|unique (ssRNA)
RNA: GGGAGUUCUACAGUCCGACGAUCAUUAUGGCAAAGAGGAGAGAAAGAAAUUUAUUUUACAUUGACAUUGCAUUGCUUCCCCUUAGAUACCAAUUUAGAUAACAAACACUCAUGCUUUAAUGGAUUAUACCCAGAGCACUUUGACAACAGAGGAUUGAGCAUCA
B21: chr4:138171397:138171528:-|3pUTR|ENSG00000151012|msi1|total|mutant (ssRNA)
RNA: B20 RNA with U83C, A84C, U95C, A96C
B22: chr3:31636526:31636632:+|3pUTR|ENSG00000163527|unk|FALSE|unique (ssRNA)
RNA: GGGAGUUCUACAGUCCGACGAUCCAAAAUGUGAUGAGAGCUUCUUGAACCGGUAAACUAGUACAGGUCUGAGAAAGACAUAUUAGAAGAAUCAUUAUACUUCCUUGAAUUAUAUUUAUUUUCAUGUUUCUCUAAUGCAAAGAACAACAGAGGAUUGAGCAUCA
B23: chr8:41543231:41543332:+|3pUTR|ENSG00000147536|msi1|total|mutant (ssRNA)
RNA: GGGAGUUCUACAGUCCGACGAUCAAACCAUUAUUAAAUUUCCAUUCUGCAGCAGAAGGCACCUCUGGACGGCUCCCGGCUUGCCGUUUAAUGAAGUAUGUGCUCCCUGCUGUUAACCCGCAGCCCUCCCCAACUCUCCAGCAGCAACAGAGGAUUGAGCAUCA
B24: chr8:41543231:41543332:+|3pUTR|ENSG00000147536|msi1|FALSE|unique (ssRNA)
RNA: B23 RNA with C83U, C84A
B25: ENSG00000070961:be:win_5101|3pUTR|ENSG00000070961|bound_else_gene|NA|bound_elsewhere_windowed (ssRNA)
RNA: GGGAGUUCUACAGUCCGACGAUCAUGACCACCAUUGUCUUUGAUACAUUUAUUUUAAUUCUUAAGUGGCCAAAUAACAGAUUAGGUAAAAUGAGAUUACAUGAAAAGGUUCUAAAAUGAUAUAUUUAGAUGCAAUAAUUAACCCAACAGAGGAUUGAGCAUCA
B26: ENSG00000176244:stop:overlap|stop_codon|ENSG00000176244|stop_codon|NA|stop_codon (ssRNA)
RNA: GGGAGUUCUACAGUCCGACGAUCAAGAUGCGACGAGUGCCUAUAUUUCUAAAGCAAAGGAGCUGAUAGAAAAAUACGGAAUUUAGAAUACAGCAUAUGAGGAAUUUUUCCUUUUGAAGACUUCCAAAUGCUAUCAUGACCUAACAACAGAGGAUUGAGCAUCA
B27: chr15:78283234:78283431:-|three_prime_utr|ENSG00000140395|control|control|control (ssRNA)
RNA: GGGAGUUCUACAGUCCGACGAUCUCUCCAGGCUUAUGCUGCAAAGAGAAUGUACGGAUUGAUCAUGACAUUCCUUACCUUCUUAGGCUUGUUUAAAAGAAAUAUAGCAUUUAUUGUAGCAAAGACUUAAAUUUUGUAGAUACACAACAGAGGAUUGAGCAUCA
B28: chr19:33301014:33301115:-|3pUTR|ENSG00000245848|unk|FALSE|unique (ssRNA)
RNA: GGGAGUUCUACAGUCCGACGAUCUCCCUGCGAGGAGGGGAGAAUUCUUGGGGCUGAGCUGGGAGCCCGGCAACUCUAGUAUUUAGGAUAACCUUGUGCCUUGGAAAUGCAAACUCACCGCUCCAAUGCCUACUGAGUAGGGGGCAACAGAGGAUUGAGCAUCA

The target of the test is T1, UNK ZnF1-6 (called full-length) (human, UniProt Q9C0B0 30-357).
T1 sequence: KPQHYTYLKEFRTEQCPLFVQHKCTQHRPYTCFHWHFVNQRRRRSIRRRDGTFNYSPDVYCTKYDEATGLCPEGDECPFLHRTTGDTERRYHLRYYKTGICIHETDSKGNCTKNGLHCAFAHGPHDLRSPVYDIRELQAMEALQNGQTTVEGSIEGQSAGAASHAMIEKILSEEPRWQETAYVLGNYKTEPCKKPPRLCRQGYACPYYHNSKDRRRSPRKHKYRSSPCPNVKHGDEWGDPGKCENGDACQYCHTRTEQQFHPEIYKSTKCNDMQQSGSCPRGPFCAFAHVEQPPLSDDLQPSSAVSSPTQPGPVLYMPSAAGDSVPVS
The test is described as follows: nsRBNS (natural sequence RNA bind-n-seq); RBNS binding buffer (assumed for nsRBNS): 25 mM Tris pH 7.5, 150 mM KCl, 3 mM MgCl2, 0.01% Triton X-100, 500 ug/ml BSA, 20 U/ml SUPERase-In, 4 C; UNK is unkempt and MSI1 is Musashi-1; names of the RNAs are library labels; protein concentration not given here; high values mean tight binding.
For B1, the binding signal is 0.497 enrichment R. The molecule B2 displayed a binding signal of 0.452 enrichment R. The result for B3 reads 1.99 enrichment R; that for B4, 0.727 enrichment R. On to B5, for which the binding signal was 0.805 enrichment R. The result for B6 reads 1.93 enrichment R. As for B7, the binding signal was 11.7 enrichment R. Regarding B8, the binding signal is 0.744 enrichment R. B9 returned a binding signal of 66 enrichment R.

In turn, B10 registered a binding signal of 4.24 enrichment R.

The molecule B11 registered a binding signal of 2.83 enrichment R. Then B12, with 16.5 enrichment R; and B13, with 0.494 enrichment R; and B14, with 10 enrichment R. Then B15, with 0.631 enrichment R; and B16, with 1.05 enrichment R; and B17, with 16.2 enrichment R. Then B18, with 10.1 enrichment R. In turn, B19 registered a binding signal of 10.2 enrichment R. In turn, B20 displayed a binding signal of 73.9 enrichment R. Then B21, with 0.489 enrichment R; and B22, with 1.21 enrichment R; and B23, with 1.48 enrichment R. Molecule B24 came in with a binding signal of 11.4 enrichment R. In the case of B25, the binding signal was 3.73 enrichment R.

B26 yielded a binding signal of 0.808 enrichment R. Turning to B27, the binding signal turned out to be 13.8 enrichment R. As to B28, the binding signal worked out at 4.16 enrichment R.
